Source: PubChem
Only some compounds are listed: those with a hit (about 21% of all), similar ones and a draw of the others.
Pf growth 48h: Primary qHTS for delayed death inhibitors of the malarial parasite plastid, 48 hour incubation. P. falciparum luciferase growth in erythrocytes, 48 h. actives 5.9% (n = 310,000). AID 504832, 2011. Potency, µM (top dose mostly 28.7 µM), for the others: top-dose activity change, negative = inhibition, most hits filed as inhibitors; also: potency is read from the fitted curve at half-maximal effect; % is scaled to controls: 0 for no effect and ±100 for the full control effect
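Cell-based growth assay: transgenic P. falciparum expressing firefly luciferase, cultured in red cells within RPMI 1640 containing 0.5% w/v Albumax, 24 mM bicarbonate and gentamycin. A drop in luciferase activity indicates inhibition.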
SARS PLpro yeast: qHTS of Yeast-based Assay for SARS-CoV PLP; actives 0.19% (n = 330,000); AID 485353, 2010; S. cerevisiae expressing SARS-CoV PLpro, growth rescue; Potency, µM (titrated, usually from 32.9 µM), inactives show top-dose activity, positive = growth rescue, usual class: activators; calls by dose curve; also: potency is read from the fitted curve at half-maximal effect; 0% is about no effect; nearly all actives have a fitted effect of over 55% in size
Pf growth 96h: Primary qHTS for delayed death inhibitors of the malarial parasite plastid, 96 hour incubation; AID 504834, 2011; Potency, µM (top dose mostly 28.7 µM), without a hit: at the top dose activity change, negative = inhibition, usual class: inhibitors; P. falciparum luciferase reporter growth, 96 h; actives 6.9% (n = 320,000); also: potency is read from the fitted curve at half-maximal effect; % is scaled to controls: 0 for no effect and ±100 for the full control effect
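Compounds incubated with erythrocytes infected by luciferase-expressing P. falciparum (2% hematocrit, 0.05% parasitemia final) for 96 hours, 37 C in 5% CO2. Growth inhibition scored as decreased luciferase luminescence.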
Cycloheximide cs: Cycloheximide Counterscreen for Small Molecule Inhibitors of Shiga Toxin | max response, % | actives 12% (n = 300,000) | AID 2314, 2010 | cell reporter, cycloheximide protein synthesis inhibition counterscreen; in the data active = max response mostly above about 13%, no sharp cut-off; inactive = mostly below about 14%; also: read at 38.3 µM for the half of the compounds with a filed dose; 0% is about no effect
NS1 function inh: qHTS Assay for Inhibitors of Influenza NS1 Protein Function. Potency, µM (titrated, usually from 46.1 µM), for inactives: at the top dose activity, positive = more growth. actives 0.4% (n = 270,000). AID 2326, 2010; calls by dose curve; also: potency is read from the fitted curve at half-maximal effect; actives are rising curves; nearly all actives have a fitted effect of over 50% in size
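In this qHTS, NS1 from influenza A is expressed in budding yeast, where it slows growth. Cells are switched from glucose to 2% galactose medium (pH 6.0, -URA), treated with compound, and growth recovery is read at OD600.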
Shiga toxin inh: A qHTS for Small Molecule Inhibitors of Shiga Toxin; Vero cells, Shiga toxin protein synthesis inhibition reporter; inhibition, % at 38.7 µM; actives 9.2% (n = 290,000); in the data active = inhibition mostly above about 28%, no sharp cut-off; inactive = mostly below about 43%; also: 0% is about no effect
* = called active by the depositor. Unless noted, calls follow the shape of the dose curve; as a rule, active = well fitted inhibition curve with a large enough effect; inconclusive = small, poorly fitted or top-dose-only effect, or another doubt; inactive = no such curve, though single readings can be large or run the other way.

For O=C(CSc1nnc(NC(=O)c2ccc(F)cc2)s1)NCc1ccco1 the results were Pf growth 48h -18%, SARS PLpro yeast 1%, Pf growth 96h 196%, Cycloheximide cs 29*, NS1 function inh 8% and Shiga toxin inh 45*.
Screening CCOC(=O)Cn1cc(C#N)c2cccc(CC)c21 returned Pf growth 48h inconclusive, SARS PLpro yeast 0%, Pf growth 96h 0.74µM*, Cycloheximide cs -4, NS1 function inh -2% and Shiga toxin inh -8.
`CSc1nc(O)c(/C=C2\C=Nc3ccccc32)[nH]1` gave Pf growth 48h 132%, SARS PLpro yeast -3%, Pf growth 96h 24%, Cycloheximide cs 62*, NS1 function inh -18% and Shiga toxin inh 140*.
Screening c1ccc2c(c1)nc(N1CCCCCC1)c1ccccc12 returned Pf growth 48h inconclusive, SARS PLpro yeast -2%, Pf growth 96h -13%, Cycloheximide cs -3, NS1 function inh -7% and Shiga toxin inh 4.
Screening Cc1cc(C(=O)COC(=O)c2nccnc2N)c(C)n1C returned Pf growth 48h 341%, SARS PLpro yeast 5%, Pf growth 96h 294%, Cycloheximide cs 42* and Shiga toxin inh 103*.
For Cc1ccc(S(=O)(=O)/N=C2\C=C(Nc3cccc(C(=O)O)c3)C(=O)c3ccccc32)cc1 the results were Pf growth 48h 4.7µM*, SARS PLpro yeast -1%, Pf growth 96h -9%, Cycloheximide cs 6, NS1 function inh -21% and Shiga toxin inh 35.
Screening COc1ccc(Cl)cc1NC(=O)COC(=O)c1cc(NS(=O)(=O)c2cccs2)ccc1O returned Pf growth 48h 0%, SARS PLpro yeast 0%, Pf growth 96h 8%, Cycloheximide cs 6, NS1 function inh 20% and Shiga toxin inh -2.
For C=CCn1c(SCc2nc3sc4c(c3c(=O)[nH]2)CCCC4)nc2ccccc2c1=O the results were Pf growth 48h -10%, SARS PLpro yeast -11%, Pf growth 96h -9%, Cycloheximide cs -2, NS1 function inh 14% and Shiga toxin inh -1.
Screening CC(=O)c1ccc(N2CCN(C(=O)Nc3ccc(F)cc3)CC2)cc1 returned Pf growth 48h -24%, SARS PLpro yeast -10%, Pf growth 96h -13%, Cycloheximide cs 21* and Shiga toxin inh 42.
`[O-]/[N+](=C/c1ccc(F)cc1)c1ccc(Cl)cc1` gave Pf growth 48h 121%, SARS PLpro yeast 4%, Pf growth 96h -12%, Cycloheximide cs 54*, NS1 function inh -1% and Shiga toxin inh 53.
COc1cc(/C=N/NC(=O)CSc2ccccn2)ccc1OC(C)C was read as Pf growth 48h 0%, SARS PLpro yeast 1%, Pf growth 96h 71%, Cycloheximide cs 39*, NS1 function inh -1% and Shiga toxin inh 68*.
For C=C(C)Cn1c(SCC(=O)N/N=C/c2cccc(O)c2)nc2ccccc2c1=O the results were Pf growth 48h -12%, SARS PLpro yeast 12%, Pf growth 96h -1%, Cycloheximide cs 1, NS1 function inh -8% and Shiga toxin inh -9.
`CC12CCC3C(CCC4CC(O)CCC43C)C1CC=C2c1ccccc1` (stereo not drawn) gave Cycloheximide cs -4 and Shiga toxin inh -4.
Screening O=C(CNC(=O)c1ccc(Cl)cc1Cl)OCN1C(=O)c2ccccc2C1=O returned Pf growth 48h 26%, SARS PLpro yeast 2% and Pf growth 96h 38%.
Screening O=C1/C(=C/Nc2cccc([N+](=O)[O-])c2)CCc2ccccc21 returned Pf growth 48h 203%, SARS PLpro yeast -18%, Pf growth 96h inconclusive, Cycloheximide cs 81*, NS1 function inh -3% and Shiga toxin inh 29.
Screening Cc1nc(NC(=O)c2ccccc2)sc1-c1csc(NCc2ccccc2)n1 returned Pf growth 48h inconclusive, SARS PLpro yeast -8%, Cycloheximide cs 19, NS1 function inh inconclusive and Shiga toxin inh -6.
`O=C(N[C@H](C(=O)O)c1ccccc1)C1CCC(Cn2cnc3ccccc3c2=O)CC1` (stereo partly drawn) gave Pf growth 48h 10%, SARS PLpro yeast -1%, Pf growth 96h 20%, Cycloheximide cs 1, NS1 function inh 0% and Shiga toxin inh -2.
COC(=O)CNC(c1ccccc1)c1cc(Br)ccc1NS(=O)(=O)c1ccc(C)cc1 (stereo not drawn) was read as Pf growth 48h 12µM*, SARS PLpro yeast -26%, Pf growth 96h 42%, Cycloheximide cs 1, NS1 function inh inconclusive and Shiga toxin inh -9.
Cc1ccc(Sc2ncccc2C(=O)NCC(c2ccc(F)cc2)N2CCOCC2)c(C)c1 (stereo not drawn) was read as Pf growth 48h inconclusive, SARS PLpro yeast 1% and Pf growth 96h inconclusive.
For COc1ccc2oc(=O)c(-c3nc4ccccc4o3)cc2c1 the results were Pf growth 48h 35%, SARS PLpro yeast -17%, Pf growth 96h 52%, Cycloheximide cs 25*, NS1 function inh -7% and Shiga toxin inh 66*.
CCOC(=O)Cc1csc(NC(=O)c2ccc(NC(C)=O)cc2)n1 was read as Pf growth 48h -6%, SARS PLpro yeast -6%, Pf growth 96h -17%, Cycloheximide cs 4, NS1 function inh 5% and Shiga toxin inh 29.
`COc1ccccc1/C=C/C=N/NC(=O)CCn1nnc2ccccc21` gave Pf growth 48h 15%, SARS PLpro yeast -2%, Pf growth 96h 8%, Cycloheximide cs 0, NS1 function inh 3% and Shiga toxin inh -8.
COc1ccc(C(=O)NCCNc2nc3cc(C)c(C)cc3cc2C)cc1 was read as Pf growth 48h inconclusive, SARS PLpro yeast 13%, Pf growth 96h inconclusive, Cycloheximide cs -7, NS1 function inh inconclusive and Shiga toxin inh -8.
Screening Cc1cc(Oc2ccc(-c3nnc(-c4ccccc4)o3)cc2[N+](=O)[O-])ccc1Cl returned Pf growth 48h 0%, SARS PLpro yeast -9%, Pf growth 96h inconclusive, Cycloheximide cs 17, NS1 function inh 23% and Shiga toxin inh -9.
